PubChem BioAssay AID1159580 (chemical genetic matrix, 2015)
About 2,000 (36%) of roughly 5,500 compounds were called active. Another 18% or so got no clear call; they are omitted. Cut-off read from the data, not from the text of the source: active = normalized growth mostly below about 0.91 (no sharp cut-off); inconclusive = no clear call, values can overlap the other calls; inactive = mostly above about 0.92. Some of the results follow.

Test: chemical genetic growth profiling, strain panel (AID 1159580);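 note: tested at 20 µM; growth read once vehicle control cultures reached saturation at 30 °C; 1 = growth at the plate median or of vehicle wells; lower values mean less growth of the strain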
Details: S. cerevisiae deletion strains, growth OD

Measured: normalized growth

Cc1nc(N)cc(C[n+]2csc(CCO)c2C)n1
inactive: locus YAL021C, strain ccr4, hits give low values 0.946 | locus YAL026C, strain drs2, hits give low values 0.974 | locus YAL030W, strain snc1, hits give low values 0.981 | locus YBL061C, strain skt5, hits give low values 0.983 | locus YBR009C, strain hhf1, hits give low values 0.979 | locus YBR023C, strain chs3, hits give low values 0.998 | locus YBR171W, strain sec66, hits give low values 0.971 | locus YBR231C, strain swc5, hits give low values 0.987 | locus YBR279W, strain paf1, hits give low values 0.985 | locus YCL011C, strain gbp2, hits give low values 0.966 | locus YCL016C, strain dcc1, hits give low values 0.992 | locus YCL061C, strain MRC1, hits give low values 0.977 | locus YCL069W, strain vba3, hits give low values 0.981 | locus YCR088W, strain abp1, hits give low values 0.98 | locus YDL005C, strain med2, hits give low values 0.984 | locus YDL040C, strain nat1, hits give low values 0.988 | locus YDR001C, strain nth1, hits give low values 0.974 | locus YDR069C, strain doa4, hits give low values 0.984 | locus YDR137W, strain rgp1, hits give low values 0.966 | locus YDR159W, strain sac3, hits give low values 0.965 | locus YDR195W, strain ref2 0.944 | locus YDR297W, strain sur2, hits give low values 0.979 | locus YDR334W, strain swr1, hits give low values 0.955 | locus YDR335W, strain msn5, hits give low values 0.966 | locus YDR392W, strain spt3, hits give low values 0.973 | locus YEL003W, strain gim4, hits give low values 0.971 | locus YEL037C, strain rad23, hits give low values 0.967 | locus YEL061C, strain CIN8 (second series), hits give low values 0.974 | locus YER015W, strain faa2, hits give low values 0.975 | locus YER016W, strain bim1, hits give low values 0.979 | locus YER111C, strain swi4, hits give low values 0.992 | locus YER155C, strain BEM2 (second series), hits give low values 0.975 | locus YFR010W, strain ubp6, hits give low values 0.962 | locus YGL167C, strain pmr1, hits give low values 0.973 | locus YGL173C, strain kem1, hits give low values 0.979 | locus YGL227W, strain vid30, hits give low values 0.987 | locus YGL240W, strain doc1, hits give low values 0.98 | locus YGL253W, strain hxk2, hits give low values 0.986 | locus YHR013C, strain ard1, hits give low values 0.986 | locus YHR027C, strain rpn1, hits give low values 0.988 | locus YHR030C, strain SLT2, hits give low values 0.954 | locus YHR079C, strain IRE1, hits give low values 0.942 | locus YHR142W, strain chs7, hits give low values 0.963 | locus YJL092W, strain hpr5, hits give low values 0.966 | locus YJL095W, strain BCK1 (second series), hits give low values 0.978 | locus YJL095W, strain BCK1, hits give low values 0.968 | locus YJL115W, strain asf1, hits give low values 0.969 | locus YJL129C, strain trk1, hits give low values 0.965 | locus YJL154C, strain vps35, hits give low values 0.988 | locus YJL164C, strain tpk1, hits give low values 0.985 | locus YJL166W, strain qcr8, hits give low values 0.981 | locus YJL187C, strain SWE1, hits give low values 0.99 | locus YJR066W, strain TOR1, hits give low values 0.932 | locus YKL160W, strain elf1, hits give low values 0.981 | locus YKR026C, strain gcn3, hits give low values 0.97 | locus YKR091W, strain srl3, hits give low values 0.978 | locus YLL001W, strain dnm1, hits give low values 0.983 | locus YLL026W, hits give low values 0.988 | locus YLL041C, strain sdh2, hits give low values 0.98 | locus YLR027C, strain aat2, hits give low values 0.986 | locus YLR113W, strain HOG1, hits give low values 0.941 | locus YLR221C, strain rsa3, hits give low values 0.982 | locus YLR258W, strain gsy2, hits give low values 0.986 | locus YLR262C, strain YPT6 (second series), hits give low values 0.992 | locus YLR320W, strain mms22, hits give low values 0.988 | locus YLR342W, strain FKS1, hits give low values 0.991 | locus YLR357W, strain rsc2, hits give low values 0.99 | locus YLR370C, strain arc18, hits give low values 0.979 | locus YLR384C, strain iki3, hits give low values 0.983 | locus YML120C, strain ndi1, hits give low values 0.962 | locus YMR058W, strain fet3, hits give low values 0.969 | locus YMR125W, strain sto1, hits give low values 0.946 | locus YMR129W, hits give low values 0.97 | locus YMR205C, strain PFK2, hits give low values 1.01 | locus YMR231W, strain pep5, hits give low values 0.992 | locus YNL071W, strain lat1, hits give low values 0.988 | locus YNL183C, strain NPR1, hits give low values 0.926 | locus YNL209W, strain ssb2, hits give low values 0.981 | locus YNL248C, strain rpa49, hits give low values 0.948 | locus YNL322C, strain KRE1 (second series), hits give low values 0.964 | locus YNR049C, strain mso1, hits give low values 0.978 | locus YOR001W, strain rrp6, hits give low values 0.95 | locus YOR070C, strain gyp1, hits give low values 0.998 | locus YOR080W, strain dia2, hits give low values 0.971 | locus YOR083W, strain WHI5, hits give low values 0.969 | locus YOR106W, strain vam3, hits give low values 0.972 | locus YOR231W, strain MKK1, hits give low values 0.96 | locus YOR265W, strain rbl2, hits give low values 0.983 | locus YOR270C, strain vph1, hits give low values 0.94 | locus YOR290C, strain snf2, hits give low values 0.975 | locus YPL051W, strain arl3, hits give low values 0.996 | locus YPL078C, strain atp4, hits give low values 0.976 | locus YPL106C, strain sse1, hits give low values 0.953 | locus YPL240C, strain hsp82, hits give low values 0.972 | locus YPL256C, strain CLN2, hits give low values 0.95
